IL1B secr inh = qHTS for Inhibitors of Inflammasome Signaling: IL-1-beta AlphaLISA Primary Screen; THP-1 LPS/ATP IL-1B secretion, AlphaLISA, 16 h; hits give low values; activity change, % at 57.5 µM; 360,000 tested, 4.7% active; in the data active = activity change below about -50%; inconclusive = mostly about -30% to -49%; also: % is scaled to controls: 0 for no effect and ±100 for the full control effect
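THP-1 cells pretreated 1 hr with compounds (up to 57.5 uM final), then stimulated with LPS (250 ng/mL final) plus ATP (1.25 mM final); secreted IL-1B measured by AlphaLISA after 16 hr, decreased signal indicating inhibition.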
Chronic BCR inh = qHTS Assay to Find Inhibitors of Chronic Active B-Cell Receptor Signaling; ABC-DLBCL IkBa-CBG/CBR reporter, luminescence ratio, 4 h; Potency, µM (top dose mostly 46.1 µM), inactives show top-dose activity change, negative = inhibition, hits mostly inhibitors; 340,000 tested, 0.05% active; AID 493014, 2011; active = well fitted inhibition curve with a large enough effect in the signal ratio, with a control signal flat, not every such curve was filed as active; inconclusive = small, poorly fitted or top-dose-only effect, or effect the other way, or a change in a side signal; the % refers to the signal ratio;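 also: potency is read from the fitted curve at half-maximal effect; plate controls were basal doxycycline-induced cells for no effect and cells given 10 µM MG132 for full effect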
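Compounds up to 46 uM were incubated four hours with TMD8 cells whose green CBG68 luciferase is fused to IkappaBalpha; red CBR luminescence normalised the signal, and concentration-effect curves were fitted to fusion, red and ratio data.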
DT40 TDP1 CPT = qHTS for Inhibitors of human tyrosyl-DNA phosphodiesterase 1 (TDP1): qHTS in cells in presence of CPT; 420,000 tested, 12% active; AID 686979, 2013; chicken DT40 Tdp1-/-;hTDP1 cells + 20 nM CPT, ATP luminescence, 48 h; Potency, µM (highest dose often 46.2 µM), without a hit: at the highest dose activity change, negative = growth inhibition, actives largely listed as inhibitors; also: potency is read from the fitted curve at half-maximal effect; % is scaled to controls: 0 for no effect and ±100 for the full control effect; nearly all actives have a fitted effect of over 55% in size
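Chicken DT40 Tdp1-/- cells stably complemented with human TDP1 were seeded at 400 cells/well in medium containing 20 nM camptothecin, exposed to pin-transferred compounds, and grown at 37 °C for at least 48 hr. Viability was read as ATP luminescence.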
MCF10A rereplic = A quantitative high throughput screen for small molecules that induce DNA re-replication in MCF 10a normal breast cells; Potency, µM (top dose mostly 46.1 µM), for inactives: at the top dose activity, positive = re-replication, usual class: activators; AID 624296, 2012; 350,000 tested, 2.9% active; MCF 10A DNA re-replication, Hoechst nuclear intensity, 48 h; also: potency is read from the fitted curve at half-maximal effect; % of control where 0% means no effect; nearly all actives have a fitted effect of over 50% in size
SW480 rerep = A quantitative high throughput screen for small molecules that induce DNA re-replication in SW480 colon adenocarcinoma cells. SW480 DNA re-replication, Hoechst DNA content imaging, 48 h. Potency, µM (series often up to 46.1 µM), inactives show at the highest dose re-replication activation, hits mostly activators. 340,000 tested, 1.8% active. AID 624297, 2012; also: potency is read from the fitted curve at half-maximal effect; % of control where 0% means no effect; nearly all actives have a fitted effect of over 55% in size
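Image-based read-out: total Hoechst fluorescence of nuclei (405 nm excitation, 500-530 nm emission), with hits raising the fraction of high-intensity nuclei. SW480 colon cells incubated 48 hr with compounds at 37 C.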
TDP1 cell noCPT = qHTS for Inhibitors of human tyrosyl-DNA phosphodiesterase 1 (TDP1): qHTS in cells in absence of CPT; 420,000 tested, 15% active; Potency, µM (titrated, usually from 46.2 µM), for inactives: at the highest dose activity change, negative = growth inhibition, most hits filed as inhibitors; AID 686978, 2013; DT40 Tdp1-/- hTDP1 cells, no CPT, ATP luminescence, 48 h; also: potency is read from the fitted curve at half-maximal effect; % is scaled to controls: 0 for no effect and ±100 for the full control effect; nearly all actives have a fitted effect of over 55% in size
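Camptothecin absent (DMSO only). Human TDP1-complemented DT40 knockout cells, 400 cells/well, 37 °C for minimum 48 hr; ATP measured via CellTiter-Glo, 30 min dark incubation, luminescence.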
Starred values were filed as active, the others as inactive; u = inconclusive; x = no result shown; [ ] = another dose, or the depositor's remark. In the library only some 19% were active in any assay of this set; here they are far more common. Unless noted, calls follow the shape of the dose curve; as a rule, active = well fitted curve in the direction sought with a large enough effect; inconclusive = small, poorly fitted or top-dose-only effect, or another doubt; inactive = no such curve, though single readings can be large; an effect the other way counts as inactive or inconclusive.

SMILES	IL1B secr inh	Chronic BCR inh	DT40 TDP1 CPT	MCF10A rereplic	SW480 rerep	TDP1 cell noCPT
Cc1ccc(C(=O)N[C@@H](C)CN2C3=NC[C@H](Cc4ccccc4)N3C[C@H]2Cc2ccc(O)cc2)cc1Br	-14.5	-2.6%	14.6µM*	u	13µM*	16.4µM*
Cc1cccc(CN2C(=O)CN=C(c3ccccc3)c3ccccc32)c1	x	1.3%	5.8µM*	x	x	5.8µM*
CC1CCc2cc(F)cc3c(=O)c(C(=O)O)cn1c23 (configuration not stated)	-3.0	0.9%	-8.1%	2.2%	-2.9%	u
COc1ccc(C(CNC(=O)Cc2ccc(Cl)c(Cl)c2)N2CCCCC2)cc1 (configuration not stated)	-7.8	2.2%	u	u	10.9%	u
Cc1ccccc1CN1CCN(c2ccc(Cl)cc2)CC1	0.0	u	-6.1%	u	-1.4%	u
CCCCCn1c(=O)c(C(=O)Nc2ccccc2C)c(O)c2ccccc21	19.6	1.2%	20.6%	-1.7%	-7.5%	2.2%
COC(=O)C(O)(c1c(C)[nH]c2ccccc12)C(F)(F)F (configuration not stated)	19.2	0.7%	-8.3%	-5.0%	1.7%	-14.0%
CC1(C)OC(c2ccccc2)=C/C(=C/C=C2C(=O)NC(=O)NC2=O)O1	-4.9	u	-22.7%	18.4µM*	18.4µM*	u
CC(CNC(=O)c1ccc(CSc2nc3ccncc3n2Cc2ccc(F)cc2)cc1)c1ccccc1 (configuration not stated)	x	x	11.8%	x	x	u
CCCCOP(=O)(c1ccc(N(C)C)cc1)C(O)c1ccc(OC)c(OC)c1 (configuration not stated)	9.9	u	-4.3%	7.0%	-10.4%	-24.9%
c1ccc(CN2CCC3(CCc4ccccc43)CC2)cc1	x	x	23.7µM*	x	x	u
C1CC2NCCC3NCCC(N1)N32 (configuration not stated)	-13.2	6.2%	-12.9%	-2.3%	-4.2%	-15.7%
Cc1ccc2c(c1)C1CN(C)CCC1N2C(=O)Nc1cccc(C(F)(F)F)c1 (configuration not stated)	-3.7	u	20.6µM*	15.7%	6.2%	u
Cc1cc(C=C2C(=O)NC(=S)NC2=O)c(C)n1C1CCCC1	-52.6*	-4.3%	14.6µM*	u	24.3%	u
Cc1ccc(CCNC(=O)Cn2nc(C)c3c(C)n(-c4ccc(C)cc4)nc3c2=O)cc1	x	x	23.1µM*	x	x	u
CC(=O)C1=C(O)C2(C)c3c(O)c(C)c(O)c(C(C)=O)c3OC2CC1=O (configuration not stated)	-3.4	x	u	x	x	23.1µM*
COC(=O)Nc1nc2ccccc2[nH]1	12.2	x	6.51µM*	u	u	5.8µM*
Cc1ccc(N=CN(C)C=Nc2ccc(C)cc2C)c(C)c1	x	x	6.2%	1.6%	u	4.0%
CC(C)(C)c1cc(C(=O)CCN2CCOCC2)cc(C(C)(C)C)c1O	-100.6*	u	4.61µM*	u	14.9%	7.31µM*
CN1CCN(c2ccc(N)cc2Cl)CC1	u	-2.6%	u	24.1%	13.5%	u
